High-throughput results from PubChem.
UGM FP inh: blocks M. tuberculosis UGM enzyme; P9WIQ1; purified UGM, fluorescence polarization probe displacement; AID 504406; inhibition, % at 10 µM; hit rate 0.06% among 320,000; in the data active = inhibition above about 10%, passing the limit was not always enough
Target sequence (P9WIQ1 whole entry, looked up): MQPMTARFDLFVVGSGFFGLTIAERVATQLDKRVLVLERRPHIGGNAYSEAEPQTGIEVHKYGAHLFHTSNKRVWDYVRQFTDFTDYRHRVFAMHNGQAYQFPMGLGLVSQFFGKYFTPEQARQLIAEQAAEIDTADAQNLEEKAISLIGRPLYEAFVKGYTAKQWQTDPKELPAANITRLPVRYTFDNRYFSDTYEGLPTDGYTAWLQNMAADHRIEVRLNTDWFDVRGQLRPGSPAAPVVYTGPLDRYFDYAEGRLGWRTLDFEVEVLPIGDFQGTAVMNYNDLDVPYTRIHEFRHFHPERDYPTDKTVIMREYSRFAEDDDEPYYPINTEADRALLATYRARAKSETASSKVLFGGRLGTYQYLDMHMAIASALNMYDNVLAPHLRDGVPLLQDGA
Mtb hypoxia rep: reduces hypoxia-regulated biosensor signal in M. tuberculosis; M. tuberculosis hypoxia-regulated fluorescent reporter, fluorescence; fluorescence inhibition, % (test concentration not listed); hit rate 0.1% among 300,000; AID 1159583; in the data active = fluorescence inhibition mostly above about 23%, no sharp cut-off; inactive = mostly below about 17%
Rv3671c protease: Rv3671c (M. tuberculosis) protease inhibition | P9WHR9 | inhibition, % at 5.96 µM | hit rate 0.048% among 320,000 | AID 2606; in the data active = inhibition above about 38%;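 note: extracellular domain of Rv3671c used as enzyme; 0% = enzyme with DMSO and 100% = no enzyme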
FadD28 binding: M. tuberculosis FadD28 bisubstrate binding inhibition; FadD28 bisubstrate probe binding, fluorescence polarization; inhibition, % at 12.5 µM; hit rate 0.22% among 360,000; AID 588549; in the data active = inhibition above about 8.5%, passing the limit was not always enough
RecA splice inh: Mtb RecA intein splicing inhibition; hit rate 0.75% among 290,000; cell-free RecA intein splicing, fluorescence; inhibition, % (test concentration not listed); P9WHJ3; AID 2221; in the data active = inhibition above about 30%;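 note: 0% = vehicle wells and 100% = reference inhibitor control wells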
GFP chromophore: counter-screen: blocks GFP chromophore formation; shares compounds with RecA splice inh; cell-free GFP chromophore formation, fluorescence; EC50, µM; hit rate 83% among 2,100; call rule not given here
* = called active by the depositor; ? = inconclusive; · = not tested or not shown; ! = not active in a repeat. The list is not random: actives were taken first. Their share in the collection is about 0.92%.

SMILES	UGM FP inh	Mtb hypoxia rep	Rv3671c protease	FadD28 binding	RecA splice inh	GFP chromophore
CNc1cc(Cl)c2nonc2c1[N+](=O)[O-]	·	·	·	-1	86*	7.7*
O=C(CSc1ccccc1C(=O)O)c1ccc(Cl)cc1	-1	-5	2	-3	-2	·
CC(=C(C#N)C(=O)NCc1ccccc1)N(C)C	·	6	·	·	·	·
O=C(NN=Cc1ccsc1)c1cc2ccccc2o1	·	-1	·	·	·	·
Cc1ccc(Sc2c([N+](=O)[O-])ncn2C)cc1	-1	9	2	0	53*	>38
O=C(NC1CCCCC1)C(c1ccncc1)N(Cc1ccc(F)cc1)C(=O)c1ccccn1 (stereo not given)	0	18	6	-2	-3	·
COc1cc(C2C(C#N)=C(N)OC3=C2C(=O)CCC3)ccc1OC(=O)N1CCOCC1 (stereo not given)	3	4	1	-1	0	·
CNC1=C(N(C(C)=O)c2ccc(Br)cc2)C(=O)c2ccccc2C1=O	5	·	-135	0	73*	13*
Cc1ccc(NC(=S)N(CCN(C)C)Cc2cccs2)cc1	-4	7	4	-1	2	·
O=C1/C(=C\c2cccc(O)c2O)SC(=S)N1Cc1ccccc1	1	·	-10	1	36*	39*
COC(=O)c1cc(NC(=O)Nc2ccccc2OC)cc(C(=O)OC)c1	-4	0	-13	-2	40*	>38
O=c1c(Br)c(Br)cnn1-c1ccccc1	·	·	·	-4	·	·
O=C(Nc1ncc([N+](=O)[O-])s1)c1ccco1	0	16	-3	-3	31*	21*
Cc1ccc(Sc2c(C)[nH]n(C(C)(C)C)c2=O)cc1	0	11	-2	-2	50*	40*
CC1=NNC(=O)C1C(c1ccc(Cl)cc1)C(C#N)C#N (stereo not given)	-2	·	-6	-3	85*	11*
Cc1cc(Nc2ccccc2)c2c([N+](=O)[O-])ccc(C)c2n1	2	11	-6	-4	71*	12*
COC(=O)C(Cc1ccccc1)NC(=O)N1CC(C)OC(C)C1 (stereo not given)	·	1	·	·	·	·
COC(=O)[C@]1(Cc2ccccc2)NC(c2ccc(-c3ccc(F)cc3)cc2)C2C(=O)N(C)C(=O)C21 (stereo not given in full)	·	11	·	·	·	·
O=C(O)COc1ccccc1C(Nc1ccccn1)c1cc(Cl)c2cccnc2c1O (stereo not given)	4	-3	12	-4	18	·
CN(C(=O)COC(=O)C1=COCCO1)C1(C#N)CCCCC1	0	4	3	-1	·	·
CCN(CC)c1ccc(C=NOCC(=O)N2CCCc3ccccc32)cc1	·	5	·	·	·	·
Cc1cc(N)n(-c2ccc([N+](=O)[O-])cc2)n1	-1	4	3	-1	1	·
CNCC1Oc2c(NS(=O)(=O)c3ccccc3)cccc2C(=O)N(C(C)CO)CC1C (stereo not given)	·	8	·	·	·	·
O=C(O)c1cccc(Cn2c(Cl)c(/C=N/Nc3ccccc3)sc2=O)c1	-3	·	-7	-1	30*	>38
CC(CCc1oc2ccc(Br)cc2c1-c1ccc(C)o1)=NO	·	6	·	·	·	·
SMILES	UGM FP inh	Mtb hypoxia rep	Rv3671c protease	FadD28 binding	RecA splice inh	GFP chromophore
O=C(NC1CCCC1)C(c1ccc(F)cc1)N(Cc1ccc(F)cc1)C(=O)CCl (stereo not given)	2	10	-8	-1	56*	1.8*
Cc1[nH]c2c(C)cccc2c1CC(=O)O	-1	7	1	-2	-5	·
Nc1c(Sc2ccccc2)c(=O)[nH]c(=O)n1Cc1ccccc1	-1	2	-11	-2	1	·
COC(=O)C1=C(c2cccc(OC)c2OC)CC2CCC1N2C(=O)NCc1ccco1 (stereo not given)	·	10	·	·	·	·
O=C(NC1C(=O)NNC1c1ccccc1)c1ccccc1 (stereo not given)	-3	·	-6	-5	69*	25*
Cn1c(-c2ccccc2)c(C(=O)CCl)c2ccccc21	·	15	·	-2	42*	14*
O=C1/C(=C/c2ccc(F)cc2)SC(=S)N1CC(=O)N1CCCCC1c1cccnc1 (stereo not given)	-6	16	-8	-2	38*	>38
O=C(Nc1ccc(Cl)cc1)C(Cl)C(=O)c1ccccc1 (stereo not given)	1	·	-4	2	46*	38*
O=C(Nc1ccccc1)Nc1ccc(O)c2ccccc12	3	-8	-48	·	60*	3*
CCN(C(=O)CSc1ncccc1C(=O)Oc1cccc([N+](=O)[O-])c1)c1cccc(C)c1	0	5	-9	-2	33*	?
COc1ccc(N(C(=O)CCl)C(C(=O)NCCc2ccccc2)c2cccs2)cc1Cl (stereo not given)	4	7	-2	-2	77*	0.96*
CC(C)(C)c1ccc(-n2nc(C#N)c(Cl)cc2=O)cc1	·	23	·	1	93*	2.6*
Cn1c(O)c(C2=NN(C(=O)CCl)C(c3ccccc3)C2)c(=O)n(C)c1=O (stereo not given)	0	12	2	-1	45*	5.8*
CC(=O)Nc1nc(-c2ccc3ccccc3c2)cs1	-1	0	-18	-1	1	·
NS(=O)(=O)c1ccc(-c2ccc(C=O)o2)cc1	0	6	1	1	4	·
COc1cc(O)ccc1C=NNC(=O)c1ccc([N+](=O)[O-])cc1	·	3	·	·	·	·
C#CCNC(=O)C1=CC(c2ccc(C(F)(F)F)cc2)CC(OCc2ccc(CO)cc2)O1 (stereo not given)	·	20	·	·	·	·
CCSC1(SCC)N=C(N)C2(C#N)C(c3ccc(F)cc3)C12C#N (stereo not given)	-2	8	-2	-4	50*	38*
CC=C1COC(C(=O)NCCN2CCCC2)(C(F)(F)F)C=C1C=C1CCCCC1 (stereo not given)	·	9	·	·	·	·
CCOC1OC(C(=O)N2CCOCC2)=CC(C2CC2)C1CCCO (stereo not given)	·	3	·	·	·	·
COc1ccc(C=C(C#N)C(=O)Nc2cccc([N+](=O)[O-])c2)cc1C(=O)O	·	8	·	·	·	·
O=C(Cc1ccccc1)NN=Cc1cccn1-c1ccc([N+](=O)[O-])cc1	·	5	·	·	·	·
Cc1[nH]nc2c1C(Cc1ccccc1)C(C#N)=C(N)O2 (stereo not given)	-3	·	-4	-2	27	·
COc1ccc(/C=C2/C(=O)N(Cc3ccccc3)N=C2C)cc1	-2	3	-59	0	59*	7.3*
